# VDR inhibitor: vitamin D3 receptor (human) inhibition. P11473. VDR-SRC2-3 peptide fluorescence polarization, 2 h. Potency, µM, inactives show max response, negative = inhibition, hits mostly inhibitors. 400,000 tested, 0.93% active; also: % is scaled to controls: 0 for no effect and ±100 for the full control effect
#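 Inhibition of the VDR/SRC2-3 peptide interaction is quantified by fluorescence polarization. Compounds (23 nl, pintool) incubate with the reagents for 2 hours at ambient room temperature.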
# Tau FP inhib: tau fibrillization inhibition (FP) | AID 1468 | P10636 | K18 P301L tau heparin fibrillization, Alexa594 FP, 6 h | 280,000 tested, 0.39% active | Potency, µM (highest dose often 57.7 µM), for inactives: at the top dose activity, negative = inhibition, usual class: inhibitors; also: % is scaled to controls: 0 for no effect and ±100 for the full control effect; nearly all actives have a fitted effect of over 55% in size
# Target sequence (P10636 561-689 P618L limits assumed): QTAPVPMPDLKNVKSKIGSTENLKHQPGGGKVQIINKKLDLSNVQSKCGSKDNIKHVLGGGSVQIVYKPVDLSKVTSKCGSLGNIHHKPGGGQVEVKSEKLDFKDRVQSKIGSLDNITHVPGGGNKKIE
#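 Human tau K18 […] P301L fragment, 15 uM unlabeled plus 0.24 uM Alexa 594-labeled tau (final), with compound and 20 uM heparin in 100 mM sodium acetate pH 7; 6 hr at 37 C, then Alexa 594 FP read.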
# PLK1 PBD block: blocks phosphopeptide binding to human PLK1 polo-box domain. Plk1 PBD binding of FITC phosphopeptide, fluorescence polarization. 360,000 tested, 2.8% active. P53350. Potency, µM, inactives show max response, negative = inhibition, hits mostly inhibitors; also: series mostly up to about 57 µM; % is scaled to controls: 0 for no effect and ±100 for the full control effect; nearly all actives have a fitted effect of over 65% in size
# Target sequence (P53350 whole entry, looked up, the tested form may be a part): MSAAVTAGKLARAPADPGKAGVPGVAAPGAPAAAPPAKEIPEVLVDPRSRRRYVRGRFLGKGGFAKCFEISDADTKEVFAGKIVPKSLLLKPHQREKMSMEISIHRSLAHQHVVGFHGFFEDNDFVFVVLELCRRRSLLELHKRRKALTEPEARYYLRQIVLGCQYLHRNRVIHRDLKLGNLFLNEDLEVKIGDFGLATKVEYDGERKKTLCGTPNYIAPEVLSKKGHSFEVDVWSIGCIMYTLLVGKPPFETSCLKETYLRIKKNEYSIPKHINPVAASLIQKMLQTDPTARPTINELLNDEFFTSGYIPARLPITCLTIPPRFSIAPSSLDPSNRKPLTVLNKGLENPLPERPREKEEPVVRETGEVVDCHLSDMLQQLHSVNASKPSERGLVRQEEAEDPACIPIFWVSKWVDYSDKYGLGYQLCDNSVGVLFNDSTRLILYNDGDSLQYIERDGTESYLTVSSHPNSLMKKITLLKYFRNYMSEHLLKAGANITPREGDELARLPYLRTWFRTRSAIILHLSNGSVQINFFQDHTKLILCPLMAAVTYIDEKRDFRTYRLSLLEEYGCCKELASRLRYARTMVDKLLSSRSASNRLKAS
# Sfp inh: blocks B. subtilis Sfp PPTase activity; Potency, µM, inactives show largest response in the series, negative = inhibition, hits mostly inhibitors; Q9F4F7; 310,000 tested, 3.5% active; Biochemical Sfp PPTase activity, qHTS;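 also: the enzyme is Sfp with the accession as filed and its product quenches rhodamine fluorescence; 0% = enzyme reaction without inhibitor and -100% = no enzyme wells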
#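 Reaction rates are the 30-min fluorescence difference (ex 525, em 598 nm) in wells containing 15 nM Sfp, 5 uM rhodamine-CoA and 12.5 uM BHQ-2-YbbR at pH 7.6 with 10 mM MgCl2.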
# Tau fluor cs: counter-screen for tau fibril formation inhibitors; tau K18 P301L Alexa594 fluorescence, heparin fibrillization; Potency, µM (series often up to 57.7 µM), for the others: at the highest dose activity change, negative = decrease; 280,000 tested, 0.93% active; AID 1463; also: % is scaled to controls: 0 for no effect and ±100 for the full control effect; nearly all actives have a fitted effect of over 55% in size
#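 Human K18 P301L tau (15 uM unlabeled plus 0.24 uM Alexa 594-labeled, final) in 100 mM sodium acetate pH 7 was mixed with compound and 20 uM heparin and incubated 6 hr at 37 C.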
# Tau fibril ThT: inhibitors of human tau fibril formation, thioflavin T binding. 270,000 tested, 2.1% active. Potency, µM (titrated, usually from 57.4 µM), for the others: top-dose activity, negative = inhibition, hits mostly inhibitors. AID 1460. recombinant tau K18 P301L (four-repeat tau fragment), heparin-induced fibrillization, ThT fluorescence; also: % is scaled to controls: 0 for no effect and ±100 for the full control effect; nearly all actives have a fitted effect of over 55% in size
#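 Recombinant human tau K18 fragment […] carrying P301L, 15 uM unlabeled plus 0.24 uM Alexa 594-labeled, was fibrillized with 20 uM heparin in 100 mM sodium acetate pH 7 for 6 hr at 37 C; 30 uM ThT fluorescence read after 1 hr.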
# VDR inh confirm: inhibits human vitamin D receptor, primary hit validation; Potency, µM, hits mostly inhibitors; shares compounds with VDR inhibitor; AID 602199; VDR-coactivator inhibition assay, qHTS confirmation; 840 tested, 89% active
# VDR FP: blocks human VDR-coactivator binding in fluorescein assay. shares compounds with VDR inhibitor. VDR-coactivator binding, fluorescein fluorescence polarization. Potency, µM (titrated, usually from 57.1 µM), inactives show at the highest dose activity change, negative = inhibition, usual class: inhibitors. 840 tested, 48% active
# VDR bla: inhibits human VDR in beta-lactamase reporter cells; shares compounds with VDR inhibitor; VDR beta-lactamase reporter cells, FRET ratio; cells co-treated with VDR agonist LG190178; Potency, µM (doses to about 46.1 µM), without a hit: top-dose activity change, negative = inhibition, usual class: inhibitors; 840 tested, 23% active; also: % is scaled to controls: 0 for no effect and ±100 for the full control effect
# VDR viability: cell toxicity, VDR inhibitor hit counter-screen; shares compounds with VDR inhibitor; cytotoxicity counter-screen, cell viability, qHTS; Potency, µM (highest dose often 48.3 µM), inactives show at the top dose activity change, negative = cytotoxicity, usual class: cytotoxic; 840 tested, 18% active; AID 602204;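 also: plate controls were DMSO for no effect and high-concentration cycloheximide for full effect; nearly all actives have a fitted effect of over 75% in size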
# Active calls of the source: *; ? = inconclusive; . = no result given; [ ] = another dose, or the depositor's remark. Compounds with a hit are over-represented: about 6% of the library has one in this group of screens. Calls follow the shape of the dose curve; as a rule, active = well fitted curve in the direction sought with a large enough effect; inconclusive = small, poorly fitted or top-dose-only effect, or another doubt; inactive = no such curve, though single readings can be large; an effect the other way counts as inactive or inconclusive. Potency is read from the fitted curve at half-maximal effect.
SMILES,VDR inhibitor,Tau FP inhib,PLK1 PBD block,Sfp inh,Tau fluor cs,Tau fibril ThT,VDR inh confirm,VDR FP,VDR bla,VDR viability
Cc1nc(-n2nc(C)c(Cc3ccc(Cl)cc3)c2C)sc1C(=O)N1CCC(C)CC1,3%,5%,.,.,-2%,-15%,.,.,.,.
Cc1ccc(CNc2nc(-c3ccco3)nn2C(=O)c2ccccc2[N+](=O)[O-])cc1,15%,7%,.,.,?,-10%,.,.,.,.
CC(=O)Nc1ccc(-c2csc(Nc3ccc(Cl)cn3)n2)cc1,12%,-3%,-11%,-1%,?,?,.,.,.,.
CN(C)c1ccc(C=NN2CCCCCC2)cc1,5%,.,-10%,.,.,.,.,.,.,.
C=CCN1C(=O)c2ccc(C(=O)N3CCN(S(=O)(=O)c4cccc(Cl)c4)CC3)cc2C1=O,-21%,.,6%,14%,.,.,.,.,.,.
C(=NN=Cc1c[nH]c2ccccc12)c1c[nH]c2ccccc12,.,.,-5%,.,.,.,.,.,.,.
Cc1ccc2nc(-c3ccc(Cl)cc3)c(Cc3ccccn3)n2c1,.,.,-17%,.,.,.,.,.,.,.
CC1=NN(c2cccc(C(=O)O)c2)C(=O)/C1=C\C=C/c1ccccc1,?,?,5.3µM*,50µM*,?,7.1µM*,3.2*,3.2µM*,8.2µM*,?
CCOC(=O)c1c(NC(=S)N2CCCCC2)sc2c1CCN(C(=O)OCC)C2,-29%,1%,-18%,?,-11%,?,.,.,.,.
N/C(=N\OC(=O)COc1ccc2ccccc2c1Br)c1cccnc1,.,-14%,.,-15%,?,?,.,.,.,.
Cc1ccc(N2NC(=O)/C(=C\c3cc4c(cc3[N+](=O)[O-])OCO4)C2=O)cc1C,50µM*,?,9.5µM*,-17%,?,14µM*,12*,?,?,-22%
CCOc1ccc(C(=O)CC(C(=O)O)N2CCN(Cc3ccccc3)CC2)cc1 (stereo not given),50µM*,.,-23%,.,.,.,24*,28µM*,27%,-25%
Cc1cccc2c1N(CCCOc1ccccc1)C(=O)C2=O,50µM*,-1%,?,2%,-10%,?,19*,?,-10%,10%
COc1cc2ccccc2cc1C(=O)OCc1nc2ccsc2c(=O)[nH]1,12%,.,-2%,.,.,.,.,.,.,.
Cc1cccc(N2CCN(C(=S)c3ccc(-c4ccccc4[N+](=O)[O-])o3)CC2)c1,-11%,15%,?,?,?,?,.,.,.,.
O=[N+]([O-])c1c(NCCCO)cc(Sc2nc3ccccc3s2)c2nonc12,16µM*,-21%,0.95µM*,-4%,?,2.2µM*,6*,?,?,?
O=C(Nc1ccc2ccccc2c1)c1nc(S(=O)(=O)Cc2ccccc2F)ncc1Cl,.,.,.,.,.,.,3.5*,3.5µM*,18µM*,19µM*
CN1CCN(C(c2ccc(Br)cc2)c2cc(Cl)c3cccnc3c2O)CC1 (stereo not given),?,.,5.3µM*,50µM*,.,.,7.9*,3.2µM*,23µM*,?
O=C(Oc1ccc[nH]c1=O)C1CC1,.,.,0%,.,.,.,.,.,.,.
Cc1ccc(NC(=O)C(Cc2ccccc2)N2Cc3ccccc3C2=O)cc1Cl (stereo not given),8%,?,.,.,-17%,-6%,.,.,.,.
O=C(NCc1ccccc1Cl)c1cc(-c2ccccc2)n[nH]1,12%,-11%,.,.,-25%,10%,.,.,.,.
CN1CCc2c(sc3c2C(=O)NC(c2cccc(OC(=O)c4cccs4)c2)N3)C1 (stereo not given),?,-2%,-2%,-30%,-15%,?,.,.,.,.
CC1CC(C)CN(S(=O)(=O)c2ccc(C(=O)N(C)Cc3ccccc3)cc2)C1 (stereo not given),-18%,.,1%,.,.,.,.,.,.,.
CCOC(=O)C1=C(Cc2ccc(F)cc2)C(=O)c2ccccc2C1=O,4.5µM*,16µM*,9.5µM*,8.9µM*,?,10µM*,5.3*,?,-9%,-18%
Nc1nc(-c2cccc(F)c2)cs1,35µM*,-32%,11µM*,-3%,-21%,?,24*,?,12%,7%
SMILES,VDR inhibitor,Tau FP inhib,PLK1 PBD block,Sfp inh,Tau fluor cs,Tau fibril ThT,VDR inh confirm,VDR FP,VDR bla,VDR viability
CCCC(=O)OCCNc1cc(Sc2nccn2C)c2nonc2c1[N+](=O)[O-],50µM*,?,2.4µM*,35µM*,?,7.1µM*,8.4*,?,16µM*,21µM*
CC1(C)CC(=O)C(C(C2=C(O)CC(C)(C)CC2=O)c2ccc(O)c([N+](=O)[O-])c2)=C(O)C1,79µM*,3%,4.7µM*,20µM*,-6%,-15%,9.5*,?,-2%,17%
COc1ccc([C@H]2C[C@@H](n3cc(COC(=O)c4ccccc4)nn3)[C@H](O)CN2Cc2cccs2)cc1,.,.,4%,.,.,.,.,.,.,.
O=C1C(C2=C(O)c3ccccc3C2=O)=Nc2ccccc21,13µM*,?,?,56µM*,?,7.1µM*,0.75*,?,-26%,?
COc1ccc(Cl)cc1NC(=O)CCS(=O)(=O)c1nc(-c2cccs2)cc(C(F)(F)F)n1,20µM*,-4%,.,.,-11%,-11%,5*,3.5µM*,18µM*,?
CCn1nc(C)c(CCN(C)C(=O)Nc2cc(C)cc(C)c2)c1C,6%,0%,.,.,5%,4%,.,.,.,.
CCC(=O)OCCNc1cc(Sc2nc3ccccc3s2)c2nonc2c1[N+](=O)[O-],8.9µM*,-12%,1.9µM*,4µM*,?,7.9µM*,6.7*,3.2µM*,16µM*,?
O=C(c1ccco1)n1nc(-c2ccccc2)nc1NCc1ccccc1Cl,?,?,.,.,-16%,-8%,.,.,.,.

# Screens as filed in PubChem.
